Laboratory results reported in article PMC7862700, “An all-to-all approach to the identification of sequence-specific readers for epigenetic DNA modifications on cytosine”.

Columns and labels:
Test in all cases: DAPPL (digital affinity profiling via proximity ligation, sequencing); 10 mM Tris-HCl pH 7.5, 50 mM NaCl, 1 mM DTT, 4% glycerol, room temperature, 30 min; GST-TFs on glutathione beads, 16-mer random dsDNA library, 0.1% formaldehyde crosslink after washing; high values mean tight binding
FEV = biological target: T1, FEV (Homo sapiens, UniProt Q99581 1-238); settings: protein: recombinant; tags: N-terminal GST; dsDNA, one strand shown
T1 sequence: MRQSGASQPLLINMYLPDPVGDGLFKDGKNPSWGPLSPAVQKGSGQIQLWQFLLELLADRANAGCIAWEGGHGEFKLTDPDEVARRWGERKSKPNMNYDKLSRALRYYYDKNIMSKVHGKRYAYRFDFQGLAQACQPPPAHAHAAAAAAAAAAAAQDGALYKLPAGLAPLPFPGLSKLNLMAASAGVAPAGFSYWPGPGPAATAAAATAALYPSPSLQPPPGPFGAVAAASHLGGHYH
Summary of the method: (§1)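 A tag-only sample was pooled with DNA-barcoded human transcription factors that had been expressed in yeast as GST fusions and captured on glutathione beads. The pools were incubated for 30 min at room temperature with 200 nmole of a random double-stranded 16-mer DNA library in Tris/NaCl/DTT/glycerol buffer, then washed, crosslinked with 0.1% formaldehyde, proximity-ligated (BsaI/T4 ligase, 1 h, 37 °C), PCR-amplified and sequenced on an Illumina NextSeq500. Binding signal is each hexamer's read frequency for a factor divided by its frequency for the tag-only sample.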

ETV5 = ETV5 (Homo sapiens, UniProt P41161 1-510); settings: protein: recombinant; tags: N-terminal GST; dsDNA, one strand shown
Chain of ETV5 (P41161 whole entry): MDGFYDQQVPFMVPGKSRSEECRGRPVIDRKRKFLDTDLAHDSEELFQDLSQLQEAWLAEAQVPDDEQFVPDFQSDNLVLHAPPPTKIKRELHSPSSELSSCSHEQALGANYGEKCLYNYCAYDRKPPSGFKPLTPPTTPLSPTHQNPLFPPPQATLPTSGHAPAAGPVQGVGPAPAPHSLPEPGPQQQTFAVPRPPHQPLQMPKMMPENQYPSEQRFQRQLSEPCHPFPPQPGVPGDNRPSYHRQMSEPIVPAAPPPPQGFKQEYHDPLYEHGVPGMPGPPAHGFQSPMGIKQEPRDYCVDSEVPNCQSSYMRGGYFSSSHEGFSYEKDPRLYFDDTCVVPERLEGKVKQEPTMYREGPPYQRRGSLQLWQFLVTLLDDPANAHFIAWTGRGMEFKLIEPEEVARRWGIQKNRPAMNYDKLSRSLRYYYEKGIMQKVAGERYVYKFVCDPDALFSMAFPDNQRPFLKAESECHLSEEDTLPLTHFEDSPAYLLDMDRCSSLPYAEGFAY
Summary of the method: as §1

HSF1 = HSF1 (Homo sapiens, UniProt Q00613 1-529); settings: protein: recombinant; tags: N-terminal GST; chain copies: 3; dsDNA, one strand shown
Chain of HSF1 (Q00613 whole entry): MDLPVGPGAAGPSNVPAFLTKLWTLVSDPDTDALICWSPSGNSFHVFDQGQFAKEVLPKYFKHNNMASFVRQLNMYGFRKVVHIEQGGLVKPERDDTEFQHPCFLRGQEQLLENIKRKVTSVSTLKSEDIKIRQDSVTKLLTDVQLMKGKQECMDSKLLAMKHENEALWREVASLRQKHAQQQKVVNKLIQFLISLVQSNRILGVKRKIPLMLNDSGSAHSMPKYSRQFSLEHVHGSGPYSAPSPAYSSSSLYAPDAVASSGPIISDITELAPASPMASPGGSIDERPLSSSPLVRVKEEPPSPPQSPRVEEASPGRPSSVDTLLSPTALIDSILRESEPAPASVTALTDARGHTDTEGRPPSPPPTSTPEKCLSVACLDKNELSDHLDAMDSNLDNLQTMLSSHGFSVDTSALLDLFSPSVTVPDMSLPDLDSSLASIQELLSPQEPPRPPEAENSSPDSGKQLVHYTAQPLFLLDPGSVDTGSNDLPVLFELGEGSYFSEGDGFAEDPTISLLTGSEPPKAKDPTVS
Summary of the method: as §1

SPIC = biological target: T2, SPIC (Homo sapiens, UniProt Q8N5J4 1-248); settings: protein: recombinant; tags: N-terminal GST; dsDNA, one strand shown
T2 sequence: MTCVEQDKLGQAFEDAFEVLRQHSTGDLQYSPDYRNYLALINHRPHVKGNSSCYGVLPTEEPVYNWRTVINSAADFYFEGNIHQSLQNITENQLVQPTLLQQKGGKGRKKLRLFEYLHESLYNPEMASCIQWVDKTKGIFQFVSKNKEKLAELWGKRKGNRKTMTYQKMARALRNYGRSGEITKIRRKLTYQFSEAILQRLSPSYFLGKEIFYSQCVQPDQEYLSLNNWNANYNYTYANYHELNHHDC
Summary of the method: as §1

ELF4 = ELF4 (Homo sapiens, UniProt Q99607 1-663); settings: protein: recombinant; tags: N-terminal GST; dsDNA, one strand shown
Chain of ELF4 (Q99607 whole entry): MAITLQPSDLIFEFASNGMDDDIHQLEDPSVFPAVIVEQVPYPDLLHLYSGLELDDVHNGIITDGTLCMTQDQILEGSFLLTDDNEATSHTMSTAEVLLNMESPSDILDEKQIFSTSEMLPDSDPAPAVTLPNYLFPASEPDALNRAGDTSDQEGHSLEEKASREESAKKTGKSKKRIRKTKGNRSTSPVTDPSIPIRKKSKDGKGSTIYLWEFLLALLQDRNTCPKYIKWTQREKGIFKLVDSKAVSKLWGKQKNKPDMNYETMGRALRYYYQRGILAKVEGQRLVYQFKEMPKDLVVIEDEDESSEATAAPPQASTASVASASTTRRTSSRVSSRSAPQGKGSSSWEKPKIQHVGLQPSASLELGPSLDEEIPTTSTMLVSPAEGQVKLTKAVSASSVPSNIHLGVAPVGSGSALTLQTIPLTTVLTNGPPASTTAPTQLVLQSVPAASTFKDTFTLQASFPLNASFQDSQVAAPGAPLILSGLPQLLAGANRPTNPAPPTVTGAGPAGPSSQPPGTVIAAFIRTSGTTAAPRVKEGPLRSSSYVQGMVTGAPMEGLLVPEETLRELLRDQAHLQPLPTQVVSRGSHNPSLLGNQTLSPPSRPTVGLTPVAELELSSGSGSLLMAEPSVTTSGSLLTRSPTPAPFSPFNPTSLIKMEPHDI
Summary of the method: as §1

ELK4 = biological target: T3, ELK4 (Homo sapiens, UniProt P28324-2 1-405); settings: protein: recombinant; tags: N-terminal GST; dsDNA, one strand shown
T3 sequence: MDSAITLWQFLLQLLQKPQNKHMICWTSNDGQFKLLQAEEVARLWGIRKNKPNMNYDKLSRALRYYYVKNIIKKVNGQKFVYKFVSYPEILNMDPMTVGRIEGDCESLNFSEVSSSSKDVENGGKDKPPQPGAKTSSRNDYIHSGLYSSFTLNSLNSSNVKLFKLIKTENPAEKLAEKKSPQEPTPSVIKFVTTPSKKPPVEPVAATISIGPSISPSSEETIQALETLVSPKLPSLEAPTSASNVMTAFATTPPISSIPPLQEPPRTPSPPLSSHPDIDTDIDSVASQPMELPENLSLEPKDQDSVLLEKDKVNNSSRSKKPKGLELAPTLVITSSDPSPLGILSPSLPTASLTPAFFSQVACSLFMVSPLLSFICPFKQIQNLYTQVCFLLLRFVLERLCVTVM
Summary of the method: as §1

ETV2 = biological target: T4, ETV2 (Homo sapiens, UniProt O00321 1-342); settings: protein: recombinant; tags: N-terminal GST; dsDNA, one strand shown
T4 sequence: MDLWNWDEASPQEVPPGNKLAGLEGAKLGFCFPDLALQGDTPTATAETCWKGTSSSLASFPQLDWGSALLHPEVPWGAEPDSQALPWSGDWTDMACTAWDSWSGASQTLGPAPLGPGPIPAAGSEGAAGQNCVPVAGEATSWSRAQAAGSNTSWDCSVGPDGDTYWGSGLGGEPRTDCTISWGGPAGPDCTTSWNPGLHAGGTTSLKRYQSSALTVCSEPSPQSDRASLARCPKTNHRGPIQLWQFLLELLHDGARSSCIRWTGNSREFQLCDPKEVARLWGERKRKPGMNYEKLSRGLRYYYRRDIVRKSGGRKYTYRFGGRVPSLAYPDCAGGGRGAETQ
Summary of the method: as §1

ELF3 = biological target: T5, ELF3 (Homo sapiens, UniProt P78545 1-371); settings: protein: recombinant; tags: N-terminal GST; dsDNA, one strand shown
T5 sequence: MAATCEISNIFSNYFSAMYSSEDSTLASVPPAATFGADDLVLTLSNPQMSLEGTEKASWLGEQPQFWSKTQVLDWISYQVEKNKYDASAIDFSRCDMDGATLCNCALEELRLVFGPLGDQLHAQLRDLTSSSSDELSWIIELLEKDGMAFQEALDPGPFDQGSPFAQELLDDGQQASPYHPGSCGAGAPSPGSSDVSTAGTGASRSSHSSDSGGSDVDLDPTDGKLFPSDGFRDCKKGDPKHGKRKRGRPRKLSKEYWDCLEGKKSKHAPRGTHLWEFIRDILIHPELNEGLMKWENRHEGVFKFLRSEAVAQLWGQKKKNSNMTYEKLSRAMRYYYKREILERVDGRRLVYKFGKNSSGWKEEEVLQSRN
Summary of the method: as §1

CRX = CRX (Homo sapiens, UniProt O43186 1-299); settings: protein: recombinant; tags: N-terminal GST; dsDNA, one strand shown
Chain of CRX (O43186 whole entry): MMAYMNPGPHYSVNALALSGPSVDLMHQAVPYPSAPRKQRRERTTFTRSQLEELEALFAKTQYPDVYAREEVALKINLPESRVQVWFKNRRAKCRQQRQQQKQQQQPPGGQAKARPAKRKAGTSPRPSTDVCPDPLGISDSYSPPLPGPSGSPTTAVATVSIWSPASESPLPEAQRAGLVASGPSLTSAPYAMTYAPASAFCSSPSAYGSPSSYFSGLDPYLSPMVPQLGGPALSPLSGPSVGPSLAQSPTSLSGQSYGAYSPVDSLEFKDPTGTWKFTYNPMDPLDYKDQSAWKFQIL
Summary of the method: as §1

ETV1 = ETV1 (Homo sapiens, UniProt P50549 1-477); settings: protein: recombinant; tags: N-terminal GST; dsDNA, one strand shown
Chain of ETV1 (P50549 whole entry): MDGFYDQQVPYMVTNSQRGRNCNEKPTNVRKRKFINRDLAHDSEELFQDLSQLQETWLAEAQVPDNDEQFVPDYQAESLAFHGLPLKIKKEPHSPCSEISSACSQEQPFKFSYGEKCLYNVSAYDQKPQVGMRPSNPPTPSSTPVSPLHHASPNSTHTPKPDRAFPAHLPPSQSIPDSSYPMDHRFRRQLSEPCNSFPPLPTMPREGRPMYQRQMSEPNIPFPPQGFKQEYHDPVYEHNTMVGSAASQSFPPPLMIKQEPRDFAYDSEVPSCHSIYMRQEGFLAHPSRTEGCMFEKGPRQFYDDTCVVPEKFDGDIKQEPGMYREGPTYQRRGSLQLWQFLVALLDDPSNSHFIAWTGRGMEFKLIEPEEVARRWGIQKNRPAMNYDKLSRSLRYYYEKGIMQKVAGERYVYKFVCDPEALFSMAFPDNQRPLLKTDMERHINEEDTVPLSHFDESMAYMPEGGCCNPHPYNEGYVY
Summary of the method: as §1

ERF = biological target: T6, ERF (Homo sapiens, UniProt P50548 1-548); settings: protein: recombinant; tags: N-terminal GST; dsDNA, one strand shown
T6 sequence: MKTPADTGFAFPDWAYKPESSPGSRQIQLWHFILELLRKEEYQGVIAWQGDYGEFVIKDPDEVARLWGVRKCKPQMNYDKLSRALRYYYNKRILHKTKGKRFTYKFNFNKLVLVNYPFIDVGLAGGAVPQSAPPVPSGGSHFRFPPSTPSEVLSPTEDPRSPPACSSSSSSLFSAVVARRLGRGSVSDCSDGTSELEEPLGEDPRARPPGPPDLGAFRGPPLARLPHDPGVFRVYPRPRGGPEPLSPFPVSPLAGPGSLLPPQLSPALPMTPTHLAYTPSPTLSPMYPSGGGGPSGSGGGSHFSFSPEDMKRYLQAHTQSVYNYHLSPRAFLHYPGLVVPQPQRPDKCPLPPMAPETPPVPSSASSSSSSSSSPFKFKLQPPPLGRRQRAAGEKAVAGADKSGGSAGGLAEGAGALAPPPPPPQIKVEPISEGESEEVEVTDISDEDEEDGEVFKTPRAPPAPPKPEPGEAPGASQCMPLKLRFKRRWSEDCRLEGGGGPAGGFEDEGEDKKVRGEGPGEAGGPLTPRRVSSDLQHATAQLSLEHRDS
Summary of the method: as §1

ETV3L = biological target: T7, ETV3L (Homo sapiens, UniProt Q6ZN32 1-361); settings: protein: recombinant; tags: N-terminal GST; dsDNA, one strand shown
T7 sequence: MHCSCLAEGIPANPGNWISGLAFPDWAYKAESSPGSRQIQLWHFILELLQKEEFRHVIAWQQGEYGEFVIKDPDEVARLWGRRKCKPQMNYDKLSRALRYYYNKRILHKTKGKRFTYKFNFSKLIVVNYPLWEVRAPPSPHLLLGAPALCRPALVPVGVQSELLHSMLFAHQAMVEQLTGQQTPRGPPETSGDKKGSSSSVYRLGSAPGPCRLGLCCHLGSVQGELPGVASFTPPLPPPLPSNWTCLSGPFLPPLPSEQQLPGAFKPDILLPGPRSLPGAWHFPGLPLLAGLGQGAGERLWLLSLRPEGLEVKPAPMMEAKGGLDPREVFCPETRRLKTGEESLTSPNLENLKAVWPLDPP
Summary of the method: as §1

ETS2 = biological target: T8, ETS2 (Homo sapiens, UniProt P15036 1-469); settings: protein: recombinant; tags: N-terminal GST; dsDNA, one strand shown
T8 sequence: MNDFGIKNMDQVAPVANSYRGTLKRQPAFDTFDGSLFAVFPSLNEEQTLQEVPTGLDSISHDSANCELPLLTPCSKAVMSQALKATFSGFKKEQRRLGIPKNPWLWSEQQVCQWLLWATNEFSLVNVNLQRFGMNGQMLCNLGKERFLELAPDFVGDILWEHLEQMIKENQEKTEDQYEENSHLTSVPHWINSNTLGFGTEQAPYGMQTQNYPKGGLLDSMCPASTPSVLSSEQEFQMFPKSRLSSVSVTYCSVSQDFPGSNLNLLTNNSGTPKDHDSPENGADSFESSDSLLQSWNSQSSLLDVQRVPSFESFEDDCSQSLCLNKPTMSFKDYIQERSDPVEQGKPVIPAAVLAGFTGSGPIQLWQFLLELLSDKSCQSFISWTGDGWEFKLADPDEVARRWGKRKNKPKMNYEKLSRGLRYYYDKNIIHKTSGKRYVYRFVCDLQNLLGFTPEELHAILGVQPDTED
Summary of the method: as §1

SPDEF = biological target: T9, SPDEF (Homo sapiens, UniProt O95238 1-335); settings: protein: recombinant; tags: N-terminal GST; dsDNA, one strand shown
T9 sequence: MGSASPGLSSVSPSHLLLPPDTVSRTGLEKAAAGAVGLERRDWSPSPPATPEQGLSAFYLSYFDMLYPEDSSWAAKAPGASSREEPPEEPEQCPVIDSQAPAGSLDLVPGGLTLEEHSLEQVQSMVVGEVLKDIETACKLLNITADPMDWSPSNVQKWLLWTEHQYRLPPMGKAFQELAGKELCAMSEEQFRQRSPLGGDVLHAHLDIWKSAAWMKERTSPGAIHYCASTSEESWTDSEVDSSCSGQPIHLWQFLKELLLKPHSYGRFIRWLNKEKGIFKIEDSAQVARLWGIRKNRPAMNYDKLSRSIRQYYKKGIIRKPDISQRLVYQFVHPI
Summary of the method: as §1

ETV7 = biological target: T10, ETV7 (Homo sapiens, UniProt Q9Y603 1-341); settings: protein: recombinant; tags: N-terminal GST; dsDNA, one strand shown
T10 sequence: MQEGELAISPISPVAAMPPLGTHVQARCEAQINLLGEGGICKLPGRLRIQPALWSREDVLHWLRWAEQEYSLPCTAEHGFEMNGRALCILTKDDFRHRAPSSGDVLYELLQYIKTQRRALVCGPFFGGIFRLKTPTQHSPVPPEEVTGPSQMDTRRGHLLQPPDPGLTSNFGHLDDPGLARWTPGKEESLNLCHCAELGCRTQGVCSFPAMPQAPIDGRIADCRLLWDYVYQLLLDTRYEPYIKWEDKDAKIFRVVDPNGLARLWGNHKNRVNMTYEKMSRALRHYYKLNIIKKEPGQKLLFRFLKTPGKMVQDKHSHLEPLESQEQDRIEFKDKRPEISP
Summary of the method: as §1

ELF5 = biological target: T11, ELF5 (Homo sapiens, UniProt Q9UKW6-2 1-255); settings: protein: recombinant; tags: N-terminal GST; dsDNA, one strand shown
T11 sequence: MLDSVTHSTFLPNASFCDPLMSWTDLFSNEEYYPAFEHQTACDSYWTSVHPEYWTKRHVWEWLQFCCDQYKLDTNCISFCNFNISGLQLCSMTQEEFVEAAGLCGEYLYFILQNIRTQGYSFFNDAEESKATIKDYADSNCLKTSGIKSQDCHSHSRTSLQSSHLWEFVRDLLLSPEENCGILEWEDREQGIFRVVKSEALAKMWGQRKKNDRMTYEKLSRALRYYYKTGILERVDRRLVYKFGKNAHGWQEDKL
Summary of the method: as §1

ETV3 = biological target: T12, ETV3 (Homo sapiens, UniProt P41162-2 1-143); settings: protein: recombinant; tags: N-terminal GST; dsDNA, one strand shown
T12 sequence: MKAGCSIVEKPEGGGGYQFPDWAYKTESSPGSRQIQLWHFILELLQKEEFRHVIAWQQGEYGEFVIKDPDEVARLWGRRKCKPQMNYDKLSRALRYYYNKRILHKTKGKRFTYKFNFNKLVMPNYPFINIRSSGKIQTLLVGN
Summary of the method: as §1

ETV6 = ETV6 (Homo sapiens, UniProt P41212 1-452); settings: protein: recombinant; tags: N-terminal GST; dsDNA, one strand shown
Chain of ETV6 (P41212 whole entry): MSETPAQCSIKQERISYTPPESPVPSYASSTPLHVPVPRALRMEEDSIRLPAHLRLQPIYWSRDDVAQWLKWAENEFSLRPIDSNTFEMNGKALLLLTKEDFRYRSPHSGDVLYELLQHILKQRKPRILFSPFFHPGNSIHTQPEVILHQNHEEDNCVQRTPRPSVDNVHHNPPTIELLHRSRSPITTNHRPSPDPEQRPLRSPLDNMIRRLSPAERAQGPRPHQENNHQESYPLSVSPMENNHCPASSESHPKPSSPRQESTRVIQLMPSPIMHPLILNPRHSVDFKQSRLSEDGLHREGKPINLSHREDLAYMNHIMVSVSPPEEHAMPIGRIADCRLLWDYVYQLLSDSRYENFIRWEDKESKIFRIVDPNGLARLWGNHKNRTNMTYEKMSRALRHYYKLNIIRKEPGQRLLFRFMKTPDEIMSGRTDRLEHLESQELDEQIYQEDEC
Summary of the method: as §1

Sequence: TCCTTA
- binding signal (FEV): 1.48 fold enrichment (6-mer frequency, TF over GST control)
- binding signal (ETV5): 1.52 fold enrichment (6-mer frequency, TF over GST control)
- binding signal (HSF1): 1.54 fold enrichment (6-mer frequency, TF over GST control)
- binding signal (SPIC): 1.66 fold enrichment (6-mer frequency, TF over GST control)
- binding signal (ELF4): 1.56 fold enrichment (6-mer frequency, TF over GST control)
- binding signal (ELK4): 1.41 fold enrichment (6-mer frequency, TF over GST control)
- binding signal (ETV2): 1.59 fold enrichment (6-mer frequency, TF over GST control)
- binding signal (ELF3): 1.43 fold enrichment (6-mer frequency, TF over GST control)
- binding signal (CRX): 1.83 fold enrichment (6-mer frequency, TF over GST control)
- binding signal (ETV1): 1.56 fold enrichment (6-mer frequency, TF over GST control)
- binding signal (ERF): 1.43 fold enrichment (6-mer frequency, TF over GST control)
- binding signal (ETV3L): 1.7 fold enrichment (6-mer frequency, TF over GST control)
- binding signal (ETS2): 1.6 fold enrichment (6-mer frequency, TF over GST control)
- binding signal (SPDEF): 1.75 fold enrichment (6-mer frequency, TF over GST control)
- binding signal (ETV7): 1.59 fold enrichment (6-mer frequency, TF over GST control)
- binding signal (ELF5): 2.6 fold enrichment (6-mer frequency, TF over GST control)
- binding signal (ETV3): 1.74 fold enrichment (6-mer frequency, TF over GST control)
- binding signal (ETV6): 1.63 fold enrichment (6-mer frequency, TF over GST control)
